According to the supplement of paper PMC3545927:
Some of the results follow. How many sequences the whole screen found active is unknown.

B1: HC1625 (peptide)
chain: CAARLLARGGAGNASASA
B2: HC1029 (peptide)
chain: CAQTASRQAEAGNASASA
B3: HC801 (peptide)
chain: CAGVRTITTGAGNASASA
B4: HC2524 (peptide)
chain: CASTPCSIHLAGNASASA
B5: HC1843 (peptide)
chain: CATAPCSGSWAGNASASA
B6: FS-2586 (peptide)
chain: CARQKRDWVIAGNASASA
B7: FS-2677 (peptide)
chain: CARHKRDWVVAGNASASA
B8: FS-2444 (peptide)
chain: CARQKRFVLSAGNASASA
B9: FS-2113 (peptide)
chain: CARYSRGVLSAGNASASA
B10: FS-1822 (peptide)
chain: CARHERDAGVAGNASASA
B11: FU6 (peptide)
chain: CARQKRFVLSAGNASASA
B12: FS-2750 (peptide)
chain: CARQKRDTTHAGNASASA
B13: FS-2755 (peptide)
chain: CARQKRLFCRAGNASASA
B14: HC1644 (peptide)
chain: CALSGWFTAGAGNASASA
B15: HC303 (peptide)
chain: CAFLVGQLFTAGNASASA
B16: HC875 (peptide)
chain: CASGDVVVVAAGNASASA
B17: HC1729 (peptide)
chain: CAMEECSYHLAGNASASA
B18: TR10 (peptide)
chain: CAAPRSSMSNAGNASASA
B19: FS-3033 (peptide)
chain: CARQKKADEPAGNASASA
B20: FS-2506 (peptide)
chain: CARQKRDANSAGNASASA
B21: HC936 (peptide)
chain: CACQDHLEFWAGNASASA
B22: FS-446 (peptide)
chain: CAKDGRRRKSAGNASASA
B23: FS-1020 (peptide)
chain: CAKPRRRRKSAGNASASA
B24: FS-129 (peptide)
chain: CAGVGRVLRSAGNASASA
B25: FS-1019 (peptide)
chain: CAKPRRILRSAGNASASA
B26: HC297 (peptide)
chain: CASALYVGDLAGNASASA
B27: FS-987 (peptide)
chain: CADSSRPARFAGNASASA
B28: FS-1135 (peptide)
chain: CALKGRPARFAGNASASA
B29: FS-1545 (peptide)
chain: CAMTHRWNRFAGNASASA
B30: FS-1186 (peptide)
chain: CAARQRRARFAGNASASA
B31: FS-767 (peptide)
chain: CAFKHRRARFAGNASASA
B32: EK8 (peptide)
chain: CAVEGERGFFAGNASASA
B33: HC560 (peptide)
chain: CALLLALPQRAGNASASA
B34: HC2193 (peptide)
chain: CAEVRTSTWVAGNASASA
B35: HC2104 (peptide)
chain: CAIDVVCCSMAGNASASA
B36: HC1875 (peptide)
chain: CATTHCSGSWAGNASASA
B37: HC1377 (peptide)
chain: CAPCAAEEQKAGNASASA
B38: FS-2343 (peptide)
chain: CARKKRLKESAGNASASA
B39: FS-1903 (peptide)
chain: CARKKRRRESAGNASASA
B40: FS-3005 (peptide)
chain: CARNGRWEESAGNASASA
B41: FS-2967 (peptide)
chain: CARKKRQLYSAGNASASA
B42: FS-2213 (peptide)
chain: CARKKRFVSSAGNASASA
B43: HC266 (peptide)
chain: CASIVYEAADAGNASASA

Target: furin, P09958
Experiment: furin cleavage Z-score vs untreated control; higher = more cleavage, active = 3.5 or more, inactive = 1 or less, 8 variable residues between constant flanks
Method: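 Multiplexed peptide-cDNA fusion cleavage assay. 8-mer variable peptides flanked by constant Cys-Ala (N-term) and Ala-Gly-Asn-Ala-Ser-Ala-Ser-Ala (C-term) and conjugated to a cDNA oligonucleotide were bead-immobilised via the N-terminus. They were treated with purified furin at a 1:10 enzyme:substrate ratio in 50 mM HEPES pH 7.5, 1 mM CaCl2, 100 mM NaCl for 7.5, 15 or 30 min. Released cDNA was counted by next-generation sequencing, and log counts versus no-furin controls were lowess-adjusted and converted to robust Z-scores.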

Sequence of furin, P09958 (P09958 whole entry): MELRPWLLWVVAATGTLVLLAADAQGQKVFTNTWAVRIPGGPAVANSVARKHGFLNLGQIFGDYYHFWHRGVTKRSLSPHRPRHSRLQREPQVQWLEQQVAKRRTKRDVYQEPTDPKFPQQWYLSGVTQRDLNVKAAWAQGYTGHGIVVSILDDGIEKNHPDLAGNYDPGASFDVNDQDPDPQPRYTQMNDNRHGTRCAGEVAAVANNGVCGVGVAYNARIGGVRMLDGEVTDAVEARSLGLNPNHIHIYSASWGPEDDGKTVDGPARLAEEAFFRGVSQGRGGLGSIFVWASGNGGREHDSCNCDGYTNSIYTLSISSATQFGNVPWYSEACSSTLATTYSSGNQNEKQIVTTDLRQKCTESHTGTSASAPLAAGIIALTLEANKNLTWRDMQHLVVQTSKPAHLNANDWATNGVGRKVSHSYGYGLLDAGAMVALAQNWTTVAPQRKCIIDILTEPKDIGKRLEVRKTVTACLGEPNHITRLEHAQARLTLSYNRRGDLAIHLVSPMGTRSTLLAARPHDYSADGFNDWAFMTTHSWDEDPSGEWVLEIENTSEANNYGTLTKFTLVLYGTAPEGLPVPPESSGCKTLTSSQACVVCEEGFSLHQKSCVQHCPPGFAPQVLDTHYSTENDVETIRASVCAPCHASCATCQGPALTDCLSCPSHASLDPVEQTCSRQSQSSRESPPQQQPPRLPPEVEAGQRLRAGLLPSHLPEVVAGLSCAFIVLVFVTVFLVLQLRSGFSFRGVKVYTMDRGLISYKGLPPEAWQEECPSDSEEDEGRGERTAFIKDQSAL

Sequence	furin cleavage Z-score (7.5 min)	furin cleavage Z-score (15 min)	furin cleavage Z-score (30 min)
B1	-1.06 (inactive)	-1.7 (inactive)	-0.871 (inactive)
B2	1.23	0.0169 (inactive)	-0.455 (inactive)
B3	0.457 (inactive)	-0.157 (inactive)	-1.39 (inactive)
B4	-0.158 (inactive)	0.385 (inactive)	1.12
B5	-0.496 (inactive)	-0.615 (inactive)	-1.22 (inactive)
B6	2.07	4.34 (active)	6.74 (active)
B7	4.03 (active)	1.73	8.28 (active)
B8	4.98 (active)	5.66 (active)	7.27 (active)
B9	0.374 (inactive)	0.104 (inactive)	0.696 (inactive)
B10	0.322 (inactive)	0.612 (inactive)	-0.236 (inactive)
B11	5.85 (active)	4.21 (active)	6.95 (active)
B12	12.5 (active)	13.1 (active)	9.68 (active)
B13	-1.26 (inactive)	0.165 (inactive)	0.958 (inactive)
B14	-0.277 (inactive)	-0.506 (inactive)	-1.36 (inactive)
B15	-0.568 (inactive)	-0.266 (inactive)	0.343 (inactive)
B16	-0.568 (inactive)	-1.7 (inactive)	1.07
B17	-0.21 (inactive)	-0.538 (inactive)	-0.509 (inactive)
B18	-0.848 (inactive)	-0.0583 (inactive)	-0.668 (inactive)
B19	-0.414 (inactive)	0.374 (inactive)	-1.07 (inactive)
B20	10.9 (active)	12 (active)	11.1 (active)
B21	-1.02 (inactive)	-2.52 (inactive)	-2.85 (inactive)
B22	0.703 (inactive)	2.31	0.747 (inactive)

Sequence	furin cleavage Z-score (7.5 min)	furin cleavage Z-score (15 min)	furin cleavage Z-score (30 min)
B23	5.69 (active)	7.66 (active)	7.17 (active)
B24	7 (active)	7.17 (active)	7.2 (active)
B25	6.74 (active)	4.42 (active)	5.71 (active)
B26	-0.151 (inactive)	-0.752 (inactive)	-0.26 (inactive)
B27	0.601 (inactive)	2.61	1.35
B28	1.12	3.63 (active)	3.8 (active)
B29	-0.191 (inactive)	1.1	-0.35 (inactive)
B30	7.96 (active)	10.3 (active)	9.01 (active)
B31	5.47 (active)	8.44 (active)	8.1 (active)
B32	-1.92 (inactive)	-1.33 (inactive)	-1.12 (inactive)
B33	-0.644 (inactive)	-0.224 (inactive)	-1.36 (inactive)
B34	0.577 (inactive)	-0.283 (inactive)	2.14
B35	-0.251 (inactive)	0.23 (inactive)	1.61
B36	-0.832 (inactive)	-0.00567 (inactive)	-1.4 (inactive)
B37	0.0863 (inactive)	-1.23 (inactive)	0.435 (inactive)
B38	0.749 (inactive)	2.21	1.93
B39	4.55 (active)	6.12 (active)	4.85 (active)
B40	-0.164 (inactive)	-0.44 (inactive)	0.183 (inactive)
B41	7.88 (active)	8.76 (active)	9.63 (active)
B42	9.34 (active)	10.7 (active)	11.2 (active)
B43	0.365 (inactive)	0.0281 (inactive)	0.406 (inactive)
